Test results: PubChem BioAssay (NCI)
The panel holds about 83,000 compounds, 20% with a hit somewhere; the sample as a whole holds those more often.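 Single-concentration screen, 48 h exposure, 96-well plates. Endpoint: percent growth. Below 10 = active.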 Active and inactive are the calls of the source.

The molecules below were run on MDA-MB-468 breast (assay: NCI-60 one-dose screen, 48 h (100 = growth as untreated, 0 = no growth, -100 = all killed)). Conditions: 10 µM unless noted.
In the case of `O=C(Nc1ccc(-n2cc(-c3ccncc3)c(-c3ccc(O)c(Cl)c3)n2)cc1)c1cc(C(F)(F)F)cc(C(F)(F)F)c1`, the growth is reported as 64.9% (inactive). `CCOC(=O)c1c(C(=O)OCC)c2cc(-c3ccn4c(C(=O)c5ccccc5)c(C(=O)OCC)c(C(=O)OCC)c4c3)ccn2c1C(=O)c1ccccc1` was tested, and the growth was 106% (inactive). With `CC(Nc1ncnc2ccc(-c3cnc(N)nc3)cc12)c1ccccc1` (stereo not given) the growth was -28.6% (active). With `COc1ccc(-c2nc3c(c(-c4ccc(Cl)cc4)nn3-c3ccccc3)c(-c3ccc(O)cc3)c2C#N)cc1` the growth was 54.8% (inactive). `CN(C)CCn1c(=O)c2c3cc4c(cc3n(CCN(C)C)c2c2ccc(Cl)cc21)OCO4` was tested, and the growth was 41% (inactive). In the case of `Cc1ccccc1Cn1cnc2ccc(-c3cc(NC(=O)c4ccc(NC5CCN(C)CC5)cc4)n[nH]3)cc21`, the growth is reported as 94.5% (inactive). In the case of `C[C@@H](C[C@H](CCO)c1cc(C(F)(F)F)cc(C(F)(F)F)c1)c1ccc2ccccc2c1`, the growth is reported as 83.9% (inactive). With `NC(=O)c1ccc(-c2cccc3c(=O)nc(N4CCOCC4)oc23)cc1` the growth was 105% (inactive). In the case of `CN(C)c1cccc2[nH]c(-c3[nH]ncc3Nc3ccnc(N)n3)nc12`, the growth is reported as -67.5% (active). With `O=C1Nc2ccc(Cl)cc2/C1=C\c1c(-c2ccc(F)cc2)nc2ccccn12` the growth was -13.6% (active). `Cc1ccc(-c2n[nH]c(=O)c3noc(-c4ccc(C)cc4)c23)cc1` was tested, and the growth was -8.93% (active). In the case of `COc1cc2c3c(c1O)-c1ccccc1[C@@H]1OC(=O)N(CC2)[C@H]31`, the growth is reported as 90% (inactive). For `Cc1ccc(Cl)cc1N1C(=O)CC(Sc2ccccc2N)C1=O` (stereo not given), the growth was 108% (inactive). In the case of `CCCCNC(=O)c1ccccc1C`, the growth is reported as 82.3% (inactive). `CC(C)(C)n1cc(-c2ccnc(NCCCNS(=O)(=O)c3ccccc3)c2)c(-c2cccc(O)c2)n1` was tested, and the growth was 9.54% (active). In the case of `COc1ccc(NC(=O)CSc2nnc(-c3cc(-c4ccc(S(N)(=O)=O)cc4)nc4ccccc34)n2-c2ccccc2)cc1`, the growth is reported as 86.4% (inactive). In the case of `CN1CCN(c2nc(-c3cccnc3)nc3sc4c(c23)CCCCCC4)CC1`, the growth is reported as 94.2% (inactive). For `O=[N+]([O-])C1=C(c2ccccc2)SC=C(c2ccccc2)S1`, the growth was 72.7% (inactive). With `c1ccc(-c2ccc3ccccc3c2)cc1` the growth was 91.8% (inactive). `COc1ccccc1Cn1cc2c(c1)-c1oncc1CC2` was tested, and the growth was 6.66% (active). With `NN1C(=O)CSC1=S` the growth was 119% (inactive). In the case of `Oc1ccc(-c2nc3ccc(/C(=N\N=C\c4ccc(Cl)cc4)c4ccccc4)cc3[nH]2)cc1`, the growth is reported as 79.5% (inactive). With `O=C(/C=C/c1ccc(C(F)(F)F)cc1)Nc1ccc(C=C2c3ccccc3C(=O)c3ccccc32)cc1` the growth was 33.5% (inactive). For `Nc1cc(N)c(N)cc1N`, the growth was 84.7% (inactive). With `O=C(O)COc1ccc([N+](=O)[O-])cc1Cl` the growth was 104% (inactive). `COc1ccc2c(c1)oc1c(C)c3c(c(C)c12)C(=O)N(N)C3=O` was tested, and the growth was 59.7% (inactive). `C[C@H](C(=O)N[C@@H](Cc1ccc(-c2ccccc2)cc1)C(=O)NC1CC(C)(C)N(C)C(C)(C)C1)c1ccc(-c2ccccc2)c(F)c1` was tested, and the growth was -86.5% (active). With `COc1cc(/C=C/C(=O)N2CCN(C(=O)c3cc(OC)c(OC)c(OC)c3)CC2)ccc1OCCCN1C(=O)c2cccc3cccc(c23)C1=O` the growth was 102% (inactive). With `NC(N)=N/N=C/c1ccc(Cl)cc1` the growth was 44% (inactive). With `CCCCCCCCCCn1cc[n+](C)c1` the growth was -42.1% (active). `CC/C(=C(/c1ccc(Cl)cc1)c1ccc(OCCN(C)C)cc1)c1ccc(Cl)cc1` was tested, and the growth was 50.7% (inactive). `O=c1ccc2c(ccc3ncccc32)o1` was tested, and the growth was 107% (inactive). In the case of `CCOC(=O)c1nc2c3ccccc3ccn2c1C(=O)OC`, the growth is reported as 92.1% (inactive). With `N#Cc1c(-c2ccc(C(F)(F)F)cc2)cc(N2CC(O)C2)n2c1nc1ccccc12` the growth was 67.1% (inactive). `CCc1cccc2c3c(sc12)C(c1ccc(F)cc1)C(C#N)=C(/N=C/c1ccc(Cl)cc1)O3` (stereo not given) was tested, and the growth was 31% (inactive). With `O=c1cc2oc3cc(O)c(O)cc3c(-c3ccccc3O)c-2cc1O` the growth was 93.9% (inactive). With `O=c1oc2cc(OS(=O)(=O)c3ccccc3)c(Cl)cc2c2c1CCCCCC2` the growth was 62.2% (inactive). For `CCOC(=O)[C@@H](C)C[C@H](Cc1ccccc1)NC(=O)c1csc([C@@H](C[C@H](C(C)C)N(C)C(=O)[C@@H](NC(=O)[C@H]2C[C@H](O[Si](C)(C)C(C)(C)C)CCN2C)C(C)C)OC(C)=O)n1`, the growth was 3.46% [9.25 µM] (active). With `C#Cc1ccc(-n2c(/C=C/c3ccc(O)c(OC)c3)nc3ncccc3c2=O)cc1` the growth was 89.8% (inactive). `COc1ccc(C2C3=C(COC3=O)N(CCO)c3cc(OC)c(OC)cc32)cc1` (stereo not given) was tested, and the growth was 110% (inactive).
